In the library only some 2.7% were active in any assay of this set; here they are far more common.
RXFP1 antag = antagonists of human relaxin receptor RXFP1; Q9HBX9; 350,000 tested, 0.59% active; AID 1259400; HEK293-RXFP1, relaxin-stimulated cAMP HTRF, 30 min; stronger effect = lower value; activity change, negative = inhibition, % at 57.5 µM;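 active means activity change of -60% or lower, but not beyond a set lower limit; inconclusive means change between -60% and -40%, or beyond the set limit; inactive means change above -40%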; further: on the % scale 0 is the no-effect control and ±100 the full control effect
gsp agonist = activates gsp, the McCune-Albright syndrome mutation. Potency, µM (titrated, usually from 76.9 µM), for the others: at the highest dose activation (cAMP increase), actives largely listed as activators. gsp mutant cells, cAMP HTRF, 30 min. 340,000 tested, 0.13% active. AID 624287; active means well fitted activation curve with a large enough effect; inconclusive means small, poorly fitted or top-dose-only effect, or another doubt; inactive means no such curve, though single readings can be large or run the other way; cell line not stated here;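 further: phosphodiesterase inhibitor Ro 20-1724 added with compounds to block cAMP breakdown; potency means the concentration at half of the fitted maximal effect; nearly all actives have a fitted effect of over 60% in size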
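Cells in DMEM/10% FBS with G418 were pretreated with compounds in DMSO plus […] (300 uM stock) for 30 min at 37C. cAMP was measured by HTRF (cAMP-d2 plus anti-cAMP antibody-K) after 30 min at room temperature.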
gsp antagonist = antagonizes gsp, the McCune-Albright syndrome mutation; gsp-mutant cells, cAMP HTRF, 30 min; Potency, µM (titrated, usually from 76.9 µM), without a hit: top-dose activity change, negative = inhibition, usual class: inhibitors; 340,000 tested, 0.4% active; calls by dose curve; cell line not stated here;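 further: intracellular cAMP measured with PDE inhibitor Ro 20-1724 present during compound exposure; potency means the concentration at half of the fitted maximal effect; on the % scale 0 is the no-effect control and ±100 the full control effect; nearly all actives have a fitted effect of over 65% in size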
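HTRF cAMP measurement after 30 min RT detection following 30 min, 37C compound treatment alongside […] (added as 300 uM solution) in G418-selected cells seeded at 2000/well and grown 16–24 h.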
RXFP1 ag = activates the human relaxin receptor RXFP1. HEK293T-RXFP1 cAMP TR-FRET, 30 min; response scale: percent of porcine relaxin response, buffer zero. 370,000 tested, 0.3% active. Potency, µM (top dose mostly 57.5 µM), without a hit: at the top dose activation, hits mostly activators. AID 2676. Q9HBX9; active means well fitted activation curve with a large enough effect; inconclusive means small, poorly fitted or top-dose-only effect; further: potency means the concentration at half of the fitted maximal effect; on the % scale 0 is the no-effect control and ±100 the full control effect; nearly all actives have a fitted effect of over 60% in size
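cAMP rise read by TR-FRET after 30 min, 37C compound exposure (up to 58 uM) in RXFP1-transfected HEK293 cells with Ro 20174 present. EC50 from Hill-equation fits, with 29 nM porcine relaxin as 100% and buffer as basal.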
ClpP mod = qHTS Assay for Activators of ClpP. ATP-dependent Clp protease proteolytic subunit (Bacillus subtilis (strain 168)), P80244. purified B. subtilis ClpP, FRET peptide cleavage, 20 min. Potency, µM (highest dose often 57.5 µM), without a hit: at the highest dose activity change, negative = active. 340,000 tested, 1.9% active. AID 651965, 2013; active means well fitted falling curve with a large enough effect; inconclusive means small, poorly fitted or top-dose-only effect; inactive means no such curve, though single readings can be large or run the other way; further: potency means the concentration at half of the fitted maximal effect; the source files actives as falling curves though it sought activators and does not explain the sign; nearly all actives have a fitted effect of over 65% in size
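FRET quenching reversal measured ClpP activation: 10 microg/mL B. subtilis ClpP at pH 8 with the FRET-FV decapeptide, read at 430 nm after 320 nm excitation. The 20-min minus 0-min signal was scaled between DMSO/no-enzyme wells and ADEP (5.8 microM final).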
Akt phos inh = inhibitors of Akt phosphorylation. Neuro2A IGF-stimulated pAkt S473 HTRF, 20 min; stronger effect = lower value. activity change, % for hits at 50 µM. 360,000 tested, 0.32% active; in the data active means activity change below about -80%; inconclusive means mostly about -51% to -80%; further: on the % scale 0 is the no-effect control and ±100 the full control effect
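Neuro2A cells in DMEM with 0.5% FBS, overnight at 37 deg C, given compound at single 50 µM final, then IGF (6 nM final) for 20 min at 37 deg C. Lysed; phospho-Akt Ser473 by HTRF after 24 h, 665/615 ratio.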
Starred values were filed as active, the others as inactive; i = inactive; ? = inconclusive; nt = no result shown; [ ] = another dose, or the depositor's remark.

SMILES | RXFP1 antag | gsp agonist | gsp antagonist | RXFP1 ag | ClpP mod | Akt phos inh
Cc1ccc(C(=O)NC(=S)c2c(C)cc3ccccn23)cc1 | -4 | -21% | nt | nt | 10% | i
O=S1(=O)CC(N2CCC(c3ccccc3)CC2)CN1Cc1ccc(F)cc1 (configuration not stated) | nt | nt | nt | nt | -5% | i
CCN(CC(=O)NCc1ccc(Cl)cc1)C(=O)c1cc(S(=O)(=O)N2CCOCC2)ccc1C | -10 | 16%[15.4 µM] | -6% | nt | 14µM* | i
O=C(CCCn1c(=S)[nH]c2cc3c(cc2c1=O)OCO3)NCc1cccc(Cl)c1 | -103* | 11% | -3% | ? | -2% | nt
CCOC(=O)c1nnn(CC(=O)N2N=C(c3ccccc3)CC2c2ccccc2)c1C(=O)OCC (configuration not stated) | 4 | 0% | 11% | -1% | -11% | -83%*
COc1ccc(C2c3c(n(C)c4ccccc34)C(=O)N2CC(=O)Nc2cccc(Cl)c2)cc1 (configuration not stated) | -19 | nt | nt | -2% | 16µM* | nt
COC(=O)/C=C/c1ccc2c(c1)S(=O)(=O)N(C1CCCC1)[C@H]2CC(=O)OC | nt | nt | nt | nt | -6% | nt
O=C(O)c1nn(CC(=O)N2CCCCCC2)c(=O)c2ccccc12 | -6 | 6%[15.4 µM] | -3% | 4% | 28µM* | i
O=C(N/N=C(\c1ccccc1)c1cccnc1)c1cc(O)ccc1O | nt | nt | nt | 1% | nt | nt
Cc1ccc(NC(=O)CSc2nnnn2C2CC2)cc1S(=O)(=O)N1CCOCC1 | 12 | 14%[15.4 µM] | -4% | 5% | -2% | i
CCCc1nc(SCC(=O)N2CCC(Cc3ccccc3)CC2)c2c(=O)n(C)c(=O)n(C)c2n1 | 3 | ? | 25µM* | 2% | 1% | i
Cc1cc(=O)oc2cc(OCC(=O)N3CC(C)OC(C)C3)ccc12 (configuration not stated) | -9 | -3% | 4% | 1% | ? | i
CCCCn1c(N)c(N(CCOC)C(=O)c2oc3ccc(OCC)cc3c2C)c(=O)[nH]c1=O | 4 | ? | 8% | 1% | -13% | i
COC(=O)c1ccc(/C=C/c2ccc3cccc(OC)c3n2)cc1 | nt | ? | 0% | 15% | 13µM* | i
O=C(NCCOc1ccccc1)C1=CC=CN2CCS(=O)(=O)N=C12 | -2 | -5%[15.4 µM] | 5% | nt | 32µM* | i
Cc1ccc(C)c(S(=O)(=O)c2c(N)n(/N=C/c3ccco3)c3nc4ccccc4nc23)c1 | -7 | 6% | -15% | 1% | 7.9µM* | i
COc1ccc(C(=O)NCC(C)(c2ccccc2)c2ccccc2)cc1S(=O)(=O)N1CCOCC1 | -8 | 32% | 35µM* | nt | 0% | i
COc1ccc(-n2cc(-c3ccccc3)c3c(NC4CCCCC4)ncnc32)cc1 | 10 | nt | nt | 0% | ? | nt
CC(SC1=NCCN1S(C)(=O)=O)c1ccccc1 (configuration not stated) | 4 | -4% | 12% | 3% | 1% | i
CCC(C)(C)n1nnnc1C(C(C)C)N(Cc1cccnc1)Cc1ccco1 (configuration not stated) | 8 | -44% | 1% | 0% | 2% | i
CC12CCC(=O)N1C(C(=O)Nc1ccc(F)c(Cl)c1)CS2 (configuration not stated) | 11 | -1%[15.4 µM] | 2% | -1% | -1% | i
COc1nn(-c2nc(-c3ccccc3)cc(C(F)(F)F)n2)cc1[N+](=O)[O-] | -7 | 0%[15.4 µM] | -6% | 1% | 22µM* | i
O=C(NCc1ccc(F)cc1)C1CCC(CNS(=O)(=O)c2cccs2)CC1 (configuration not stated) | -7 | 13%[15.4 µM] | -5% | 0% | -3% | i
CC(CC(=O)N1CCN(c2ccccc2)CC1)S(=O)(=O)c1ccc2c(c1)NC(=O)CO2 (configuration not stated) | 30 | ? | 50µM* | 1% | -3% | i
COc1ccc(NC(=O)c2oc3c(c2C)-c2nn(Cc4ccccc4Cl)cc2CC3)cc1OC | -28 | nt | nt | ? | -9% | nt
CSCSC1=C(C#N)C(c2ccccc2Cl)C(C(C)=O)=C(C)N1 (configuration not stated) | 18 | 0% | -4% | 1% | -5% | -106%*

From PubChem BioAssay
